According to PubChem BioAssay (EPA / NIEHS):
The source made the active and inactive calls. The calls were made as follows: active = hit-call score of the fitted dose curve at least 0.9, where 1 is the maximum; inactive = score below 0.9.

experiment: CCTE_Shafer_MEA_acute_interburst_interval_mean: CCTE's Neural Acute Assay for Mean Interburst Interval, Shafer Lab (AID 2284016);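 also: percent change of mean interburst interval versus each well's own pre-dose baseline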
Experimental: CCTE_Shafer_MEA_acute assay is conducted using Axion Biosystems 48 well microelectrode array (MEA) plates and Maestro recording system. Each well of the MEA plate contains a grid of 16 microelectrodes embedded in the culture surface. Electrically active cells, such as neurons, can be cultured over the electrodes, and electrical activity in these cells can be recorded extracellularly. The spontaneous firing of neurons is captured from each electrode on a microsecond timescale providing both temporally and spatially precise data. […] The CCTE_Shafer_MEA_acute assay uses primary cultures of rat cortical neurons. As these cultures mature over time, neural networks develop functional activity and form cohesive networks in which electrical activity can be highly coordinated. Baseline 40-minute recordings are made on days post-plating 13 or 15, followed by a secondary 40-minute recording after chemical exposure.CCTE_Shafer_MEA_acute_interburst_interval_mean is a component of the CCTE_Shafer_MEA_acute assay. It measures the average time between the start of consecutive single-electrode bursts (temporally-clustered groups of action potential firing) during a recording in a microelectrode array (MEA) using Axion Biosystems Maestro 768 channel amplifier with the AxIS adaptive spike detector. The recordings before and after chemical treatment are used to calculate a percent change in the mean inter-burst interval in each well.Data from the assay component CCTE_Shafer_MEA_acute_interburst_interval_mean was analyzed into 1 assay endpoint. This assay endpoint, CCTE_Shafer_MEA_acute_interburst_interval_mean, was analyzed in the negative analysis fitting direction relative to DMSO as the negative control and baseline of activity. Using a type of functional reporter, gain or loss-of-signal activity can be used to understand electrical activity.
Spontaneous activity in the cortical cultures was recorded using an Axion Biosystems Maestro 768 channel amplifier and Axion Integrated Studios (AxIS) v1.8 (or later) software. The amplifier recorded from all channels simultaneously (gain = 1200 x; sampling rate = 12.5 kHz/channel): raw signals were filtered with a Butterworth band-pass filter (300-5000 Hz), which filters out slower local field potentials leaving only fast potentials, i.e., "spikes", arising from extracellular currents associated with action potentials (Pine 2006; Wheeler and Nam 2011). On-line spike detection of filtered signals was conducted with the AxIS adaptive spike detector, using a threshold of 8x the root mean squared (rms) noise on each channel. Any electrodes with rms noise levels greater than 5 uV were grounded (e.g., no data were recorded). Once grounded, an electrode was grounded for the duration of the experiment. All recordings were conducted at 37 C. Wells were deemed usable if on the day of the exposure >/= 10 electrodes were active (defined as >/= 5 spikes/min). On DIV 13 or 15, a minimum of three wells from one cortical culture preparation were treated with each compound (0.03-40 uM). Prior to recording baseline activity, each mwMEA plate was placed in the Maestro at 37 C and allowed to sit for 20 min while firing rates stabilized. Baseline activity (40 min) was recorded before the addition of each compound. An additional 40 min of spontaneous activity was recorded in the presence of each compound. Changes in network parameters relative to baseline were assessed following compound treatment.

outcome, inactive:
CN1C(=O)CC[C@H]1c1cccnc1, CC(C)(c1cc(Br)c(O)c(Br)c1)c1cc(Br)c(O)c(Br)c1, CC1=CC(=O)/C(=C(/C)O)C(=O)O1, CC(O)CC(C)(C)O (stereo unspecified), CCN(Cc1cccc(S(=O)(=O)O)c1)c1ccc(C(=C2C=CC(=[N+](CC)Cc3cccc(S(=O)(=O)O)c3)C=C2)c2ccccc2S(=O)(=O)[O-])cc1, NC(=O)c1nc(-c2cccc(-c3cc(F)ccc3OCC(F)(F)C(F)(F)F)c2)n[nH]1, CCCCCCCCCCCCO, CC/C(=C(/CC)c1ccc(O)cc1)c1ccc(O)cc1, CN(C)C(=O)C1(N2CCCCC2)CCN(CC[C@@]2(c3ccc(Cl)c(Cl)c3)CN(C(=O)c3ccccc3)CCO2)CC1, c1ccc2n[nH]nc2c1, CC(=O)N1CCN(c2ccc(OC[C@H]3CO[C@](Cn4ccnc4)(c4ccc(Cl)cc4Cl)O3)cc2)CC1, O=C1O[C@H]([C@@H](O)CO)C(O)=C1O, COc1cccc([C@H](O)C2CCN(CCc3ccc(F)cc3)CC2)c1OC, Clc1ccccc1C(c1ccccc1)(c1ccccc1)n1ccnc1, CO[C@H]1/C=C/O[C@@]2(C)Oc3c(C)c(O)c4c(O)c(c(/C=N/N5CCN(C)CC5)c(O)c4c3C2=O)NC(=O)/C(C)=C\C=C\[C@H](C)[C@H](O)[C@@H](C)[C@@H](O)[C@@H](C)[C@H](OC(C)=O)[C@@H]1C, CN(C[C@@H](CC[N+]12CCC(C3CCCCC3)(CC1)CC2)c1ccc(Cl)c(Cl)c1)C(=O)c1cc(C(F)(F)F)cc(C(F)(F)F)c1, CC[C@@H]1C[C@H](N(Cc2cc(C(F)(F)F)cc(C(F)(F)F)c2)C(C)=O)c2cc(C(F)(F)F)ccc2N1C(=O)OC(C)C, O=C(O)c1ccccc1-n1cc(C(=O)O)c(=O)c2cc(Nc3c(F)cc(F)cc3Cl)c(Cl)cc21, Cc1cn([C@H]2C[C@H](N=[N+]=[N-])[C@@H](CO)O2)c(=O)[nH]c1=O, CCN(CC)C(=O)c1cc(S(=O)(=O)Cc2ccccc2)c(N2CCC(c3ccccc3)CC2)cc1N(CC)CCN(C)C, Cc1cc2c(cc1C(F)(F)F)N(C(=O)Nc1ccc(Oc3cccnc3C)nc1)CC2, CCCCCCCCOC(=O)c1cc(O)c(O)c(O)c1, C[C@]12CC[C@@H]3c4ccc(O)cc4CC[C@H]3[C@@H]1CC[C@H]2O, CN(C)c1ccc(C(=C2C=CC(=[N+](C)C)C=C2)c2ccc(N(C)C)cc2)cc1

AC50, active:
O=c1[nH]sc2ccccc12 34.3 µM, COc1cc(C(=O)NC2CCN(C)CC2)ccc1Nc1ncc2c(n1)N(C1CCCC1)CC(F)(F)C(=O)N2C 3.83 µM, CC(C)(C)c1cc(/C=C2\SC(N)=NC2=O)cc(C(C)(C)C)c1O 14.6 µM, Cc1c2ccccc2c(C)c2c1ccc1ccccc12 7.49 µM, NCc1cccc(C2CCN(C(=O)c3ccc(C#Cc4ccccc4F)o3)CC2)c1 4.14 µM, CCCCOC(=O)c1ccc(O)cc1 31 µM, OC12N=C(c3ccccc3)SC1Cc1cc(Cl)ccc12 (stereo unspecified) 6.48 µM
